In the library only some 3.7% were active in any assay of this set; here they are far more common.
GDH-TPI inh: GDH-TPI coupling enzyme inhibitors, primary screen, artefact control for M. tuberculosis FBA inhibitor project, biochemical, absorbance, full deck | GDH-TPI coupled enzyme counterscreen, NADH absorbance | inhibition, % at 4.8 µM | hit rate 1.2% among 360,000 | AID 588335, 2011; in the data active means inhibition above about 30%;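 further: 0% = DMSO wells and 100% = wells lacking the enzyme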
Mtb FBA inh: Mtb FBA enzyme inhibitors, primary screen, biochemical, fluorescence, strain H37Rv; Fructose-bisphosphate aldolase (Mycobacterium tuberculosis (strain ATCC 25618 / H37Rv)), …; purified M. tuberculosis FBA, fluorescence read-out; inhibition, % at 1 µM; hit rate 2.3% among 360,000; AID 588726, 2011; in the data active means inhibition above about 27%;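 further: 0% = vehicle and 100% = reference inhibitor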
Target sequence (P9WQA3 whole entry, looked up): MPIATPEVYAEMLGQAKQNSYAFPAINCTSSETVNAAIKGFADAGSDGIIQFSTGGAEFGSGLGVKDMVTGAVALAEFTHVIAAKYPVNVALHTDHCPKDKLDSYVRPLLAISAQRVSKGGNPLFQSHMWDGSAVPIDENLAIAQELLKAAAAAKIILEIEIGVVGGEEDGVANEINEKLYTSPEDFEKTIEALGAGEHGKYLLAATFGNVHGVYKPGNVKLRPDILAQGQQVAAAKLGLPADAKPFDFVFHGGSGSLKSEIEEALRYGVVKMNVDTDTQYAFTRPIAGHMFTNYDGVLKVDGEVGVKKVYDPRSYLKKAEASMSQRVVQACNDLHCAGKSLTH
FadD28 FP inh: inhibitors of FadD28 bisubstrate probe binding, primary screen, biochemical, fluorescence polarization, single point | inhibition, % at 12.5 µM | hit rate 0.22% among 360,000 | AID 588549, 2011; in the data active means inhibition above about 8.5%, passing the limit was not always enough
Mtb betalactam: beta-lactam sensitization of Mtb H37Rv, H37Rv. M. tuberculosis H37Rv growth with meropenem, percent inhibition. inhibition, % at 25 µM. hit rate 0.27% among 330,000; call rule not given here;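 further: growth measured after seven days incubation then overnight dye step; 0% = bacteria only wells and 100% = bacteria with antibiotic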
Mtb UGM inh: M. tuberculosis UGM enzyme inhibitors, primary screen, biochemical, fluorescence polarization, single point. inhibition, % at 10 µM. hit rate 0.06% among 320,000. purified UGM, fluorescence polarization probe displacement. AID 504406, 2011. UDP-galactopyranose mutase (Mycobacterium tuberculosis (strain ATCC 25618 / H37Rv)), …; in the data active means inhibition above about 10%, passing the limit was not always enough
Rv3671c inh: Rv3671c serine protease inhibitors, primary screen, biochemical, fluorescence polarization, M. tuberculosis H37Rv; inhibition, % at 5.96 µM; P9WHR9; hit rate 0.048% among 320,000; AID 2606, 2010; in the data active means inhibition above about 38%;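 further: extracellular domain of Rv3671c used as enzyme; 0% = enzyme with DMSO and 100% = no enzyme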
* marks the source's active call; other numbers are inactive results; ? = inconclusive; / = not tested or not shown; + = active, no number.

SMILES	GDH-TPI inh	Mtb FBA inh	FadD28 FP inh	Mtb betalactam	Mtb UGM inh	Rv3671c inh
C[C@H](NC(=O)c1cc2cc(Cl)ccc2n1C)C(=O)N1CCC(C(=O)O)CC1	5	3	0	3	1	/
O=[N+]([O-])c1ccc(NN=Cc2ccco2)nc1	33*	-13	1	/	/	/
O=C(N/N=C/c1ccc(O)cc1)c1ccncc1	25	3	-1	6	-2	0
COc1cccc(C(=O)COc2ccc3c(C)c(Cc4ccccc4)c(=O)oc3c2)c1	6	7	-1	-1	-1	-26
O=C(COc1ccc2c(c1)oc(=O)c1ccccc12)N[C@@H](Cc1ccccc1)C(=O)O	9	115*	-6	-6	4	-11
NS(=O)(=O)c1ccc(NC=C2C(=O)OC3(CCCCC3)OC2=O)cc1	32*	-1	1	7	2	-5
Cc1ccc(-c2nnc(Nc3ccc(C(=O)N(C)C)cc3)c3ccccc23)cc1S(=O)(=O)NC(C)(C)CO	37*	-1	-2	-1	-1	-3
CNC[C@H]1Oc2cc(Br)ccc2S(=O)(=O)N([C@H](C)CO)C[C@H]1C	0	1	-2	/	/	/
COc1ccc(-c2cc(C(F)F)n3ncc(C(=O)N4CCCCC4)c3n2)cc1	42*	26	-1	-7	1	1
NC(=O)COc1ccc(/C=C2\C(=O)ON=C2c2ccccc2)cc1	-1	-1	-3	3	0	18
O=C(NCCCN1CCOCC1)c1cc(-c2ccc(F)cc2)nc2ccccc12	5	11	1	5	1	-2
Cc1cc(C)c(S(=O)(=O)N2CCN(C(=O)c3ccccc3OCc3c(C)noc3C)CC2)c(C)c1	-10	-1	-5	/	/	/
COc1ccc2c(C#CCCO)c(-c3ccc(S(C)(=O)=O)cc3)sc2c1	29	+	-2	2	-3	-1
COc1ccc2c(CC(=O)N[C@@H](Cc3ccccc3)C(=O)O)cc(=O)oc2c1C	21	149*	0	-5	0	/
CN(CCc1ccccn1)c1ccccc1	3	-1	1	/	/	/
Cc1cc(C(=O)N/N=C/C=C/c2ccc(Br)cc2)n[nH]1	42*	0	-1	5	-2	-2
COc1cccc(OC)c1C(=O)OCC(=O)NCCNC(=O)COC(=O)c1c(OC)cccc1OC	4	-2	-4	/	/	/
O=C(COC(=O)c1cccc(S(=O)(=O)N2CCOCC2)c1)NC1CCCCC1	-3	1	-3	/	/	/
COc1ccc(C(=O)N/C(=C\c2cccs2)c2nc3ccccc3[nH]2)cc1OC	49*	4	-1	?	1	3
CCOc1ccc(NC(=O)c2cccc(S(=O)(=O)NCc3cccnc3)c2)cc1	0	-2	-1	/	/	/
O=c1oc2c(CN3CCCCC3)c(O)ccc2c2c1CCCC2	24	+	-1	4	1	-4
O=C(NN=C1CCCC1)c1ccc(O)cc1	6	0	-4	-1	-1	10
CCN(CC)S(=O)(=O)c1ccc(/C(O)=C(\C#N)c2nc3ccccc3n2C)cc1	39*	2	3	3	2	-9
CCNC(=O)C1(C)CCN(C(=O)c2ccccc2OC)C1 (configuration not stated)	2	1	-1	/	/	/
CN1CCN(c2ccc(C(CC(N)=O)NC(=O)Cc3cccc4ccccc34)cc2[N+](=O)[O-])CC1 (configuration not stated)	1	1	1	-6	-1	3
SMILES	GDH-TPI inh	Mtb FBA inh	FadD28 FP inh	Mtb betalactam	Mtb UGM inh	Rv3671c inh
O=C(O)c1ccc(N/N=C/c2cn(Cc3ccccc3F)c3ccccc23)cc1	42*	11	13*	11	-2	-35
CC(=O)c1ccc(OCC(=O)NC(=O)NC2CCCC2)cc1	5	-1	-3	/	/	/
COc1ccc(NC(=O)c2cc(-c3cc(F)ccc3OC)n[nH]2)c(OC)c1	11	-2	-5	/	/	/
CC1(C)C=C(c2ccc(C=O)s2)CC(C)(C)N1C=O	32*	7	-2	-6	-1	-6
O=C(O)/C=C/C(=O)Nc1ccc(S(=O)(=O)Nc2nccs2)cc1	5	-4	0	0	0	0
CCc1cc2c(=O)c(Oc3ccccc3)c(C)oc2cc1O	18	186*	-2	6	-1	7
O=C(Nc1nc2ccccc2[nH]1)c1ccc(S(=O)(=O)N2CCOCC2)cc1	39*	4	-1	3	-1	-4
Nc1ccn([C@@H]2O[C@H](CN=C3NS(=O)(=O)c4ccccc43)[C@@H](O)[C@H]2O)c(=O)n1	0	0	-4	/	/	/
CC(C)C(=O)N1CCC1(C)C(=O)Nc1cc(-c2ccccc2)nn1C (configuration not stated)	8	-1	-1	/	/	/
C[C@@H]1CN([C@@H](C)CO)C(=O)CCCn2nncc2CO[C@H]1CN(C)C(=O)Nc1ccc(F)cc1	-11	1	-1	/	/	/
Cc1ccccc1-c1cc(C(=O)NCc2cccc(Br)c2)n(CC2CC(c3cccnc3)=NO2)n1 (configuration not stated)	-9	-1	-2	-8	0	-22
Nc1ccc2nc3c(=O)n(C4CCCCC4)c(=O)[nH]c3nc2c1	6	-15	0	2	36*	7
CCC(CC)c1nnc(NC(=O)Cc2c[nH]c3ccccc23)s1	0	2	7	/	/	/
N#C/C(=C\c1ccco1)C(=O)NCC1CCCO1 (configuration not stated)	46*	0	-2	-3	-1	-9
C#CC1(O)CCC2C3CCC4=CC(=O)CCC4=C3C=CC21C (configuration not stated)	42*	14	0	/	/	/
O=C(CN1CCN(Cc2ccccc2)CC1)N/N=C/C=C/c1ccco1	33*	0	0	44	0	5
NC(=S)NN=Cc1ccc(-c2ccc(S(=O)(=O)Nc3ncccn3)cc2)o1	33*	20	23*	-2	/	10
C[C@H]1CN([C@@H](C)CO)C(=O)CCCn2nncc2CO[C@H]1CN(C)C(=O)c1ccccc1	-16	-1	-3	/	/	/
CC(C)N(C(=O)[C@H]1C[C@H](CC(=O)NCCc2ccccn2)C(=O)N2CCc3c([nH]c4cc(-c5ccco5)ccc34)[C@]12C)C(C)C	3	22	-3	/	/	/
CC(=O)c1ccc(N2CCN(C(=O)CNC(=O)c3ccc(Br)o3)CC2)cc1	32*	0	-2	/	/	/
C[C@@H]1CN([C@@H](C)CO)C(=O)CCCn2nncc2CO[C@@H]1CN(C)S(=O)(=O)c1ccc(F)cc1	1	-1	-3	/	/	/
O=c1cc(O)c2c(=O)n(-c3ccccc3)c3c(c2o1)CCCCC3	32*	2	0	-2	/	12

From PubChem BioAssay
